Sampled rows, rich in hits. Any-hit rate of the full collection: about 14%.
USP17 inh – blocks human USP17 ubiquitin-rhodamine cleavage; inhibition, % at 50 µM; purified USP17, Ub-rhodamine cleavage fluorescence, 3 h; A8MUK1; 47,000 compounds, 6.5% hits
Target sequence (A8MUK1 whole entry, looked up): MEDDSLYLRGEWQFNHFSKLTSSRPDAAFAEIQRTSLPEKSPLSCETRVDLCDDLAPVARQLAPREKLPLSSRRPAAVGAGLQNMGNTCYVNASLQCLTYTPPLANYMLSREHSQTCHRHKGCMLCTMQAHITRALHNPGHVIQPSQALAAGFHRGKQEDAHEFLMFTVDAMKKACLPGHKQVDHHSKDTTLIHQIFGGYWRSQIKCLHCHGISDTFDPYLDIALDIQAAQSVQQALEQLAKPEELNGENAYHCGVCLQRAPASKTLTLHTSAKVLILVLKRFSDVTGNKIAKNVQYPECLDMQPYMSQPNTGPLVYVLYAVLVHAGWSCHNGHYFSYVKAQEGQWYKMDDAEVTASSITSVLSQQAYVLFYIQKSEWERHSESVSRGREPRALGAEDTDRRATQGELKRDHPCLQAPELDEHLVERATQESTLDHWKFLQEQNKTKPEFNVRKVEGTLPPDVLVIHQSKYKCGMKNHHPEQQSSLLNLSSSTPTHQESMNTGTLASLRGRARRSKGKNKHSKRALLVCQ
USP28 block – inhibitors of human USP28 deubiquitinase; AID 1645857; Q96RU2; 47,000 compounds, 3% hits; inhibition, % at 25 µM; purified USP28, Ub-rhodamine cleavage fluorescence, 30 min
USP8 inh – inhibitors of human USP8 deubiquitinase. 47,000 compounds, 4.2% hits. purified USP8, Ub-rhodamine cleavage fluorescence, 30 min. P40818. inhibition, % at 20 µM
USP30 block – human USP30 deubiquitinase inhibition; Q70CQ3; purified USP30, Ub-rhodamine cleavage fluorescence; inhibition, % at 25 µM; 47,000 compounds, 5.3% hits; AID 1645860
Starred values were filed as active, the others as inactive; i = inactive; . = no result given. No stated cut-off is given here; in the data, active means inhibition above about 30%; inactive means the rest.

SMILES	USP17 inh	USP28 block	USP8 inh	USP30 block
CC(C)Cc1nc2sc3c(NCc4ccccc4)ncnc3c2c2c1COC(C)(C)C2	23	22	6	64*
COc1ccccc1CNC(=O)COc1ccccc1-c1nnc(-c2ccccc2)o1	19	-42	6	31*
COc1cc(C(=O)Nc2cccc(CCc3nc4ccccc4[nH]3)c2)cc(OC)c1OC	-15	-9	-4	-38
Cc1cccc(S(=O)(=O)N2C[C@H]3C[C@H](C(=O)N(C)C)[C@@H](C2)O3)c1	-43	0	2	25
CC(=O)N(O)[C@@H]1c2cc(C#N)ccc2OC(C)(C)[C@H]1O	4	-2	34*	11
Cc1cc(C)n2nc(CN(C(=O)COc3ccccc3)c3cccc(Cl)c3)nc2n1	2	12	0	-7
CC(C)NS(=O)(=O)c1cccc2c(NC(=O)C(Cc3ccccc3)NC(=O)c3ccccc3)cccc12 (stereo not given)	6	1	24	79*
Cc1ccc(C)c(N(CC(=O)NCCN2CCOCC2)S(=O)(=O)c2ccccc2)c1	7	7	9	19
O=C(CCCc1c[nH]c2ccccc12)N1CCN(S(=O)(=O)c2ccc(F)cc2)CC1	11	14	5	41*
O=c1c(NCc2ccc(F)cc2)nccn1-c1ccc2c(c1)OCCO2	-2	19	-9	3
O=C(CCC1=NS(=O)(=O)c2ccc(C(F)(F)F)cc2N1)NCCc1ccccc1	1	-13	22	15
CC(C)N1CC[C@@H]2[C@H](C1)CN2S(=O)(=O)c1cccc(F)c1	-21	-23	-4	-51
O=C(NCc1ccccc1)c1c(O)c2cccnc2n(-c2ccccc2)c1=O	23	4	2	21
O=C(NCCC1=CCCCC1)c1ccc(SCCN2CCOCC2)nc1	-5	-5	0	-60
O=C(CCn1c(=O)c2ccccc2n(Cc2cc(=O)n3ccccc3n2)c1=O)NCCc1ccc(Cl)cc1	48*	16	12	61*
CNc1nc2c(c(=O)n1C)CN(C(=O)Nc1cccc3ccccc13)CC2	71*	43*	90*	-27
Cc1ccc2[nH]c(=O)c(CN(Cc3cccnc3)C(=O)c3cccc(Cl)c3)cc2c1	9	7	12	51*
Cc1ccc(SC2=C(Nc3cccc(Cl)c3)C(=O)N(Cc3ccccc3)C2=O)cc1	-153	-196	-24	i
CSc1nc(SCC(=O)Nc2cccc3ccccc23)c2c3c(sc2n1)COC(C)(C)C3	-7	-1	-11	1
CC(=O)c1sc(NCc2ccc(C)cc2)nc1C	-15	50*	2	5
CCC(C)c1ccc(O[C@@H]2O[C@@H]3COC(c4ccccc4)O[C@H]3[C@H](O)[C@H]2NC(C)=O)cc1 (stereo not given in full)	40*	34*	22	82*
Cc1ccc2cc(NC(=O)CC(CC(=O)O)c3ccccc3)ccc2n1 (stereo not given)	53*	.	6	.
O=C(Nc1ccc2c(c1)OCCO2)c1cnc(N2CCOCC2)nc1	-9	42*	-4	-7
Cc1ccc2[nH]c3c(=O)n(Cc4cccnc4)cnc3c2c1	34*	7	-3	17
COC(=O)c1c(NCc2ccc(F)cc2)c2cccc(Cl)c2[nH]c1=O	2	13	6	11
SMILES	USP17 inh	USP28 block	USP8 inh	USP30 block
Cc1nc2cc(-c3noc(-c4nn(C)c5ccccc45)n3)ccc2o1	19	1	-2	42*
COc1ccc(OCC(O)CNS(=O)(=O)c2ccc(Br)cc2)cc1 (stereo not given)	5	12	15	12
O=C(Nc1cnc(N2CCCCCC2)nc1)c1cnccn1	1	-7	-4	-7
c1csc(-c2nc(NCC3CCCO3)c3ccccc3n2)c1 (stereo not given)	31*	8	13	20
Cc1ccc(-c2ncc(C(=O)Nc3ccccc3Cl)c(-c3ccncc3)n2)cc1	-26	-68	31*	-431
COc1ccc(NC(=O)Cn2cc(C(=O)c3ccc(C)cc3)c(=O)c3ccccc32)cc1	85*	41*	49*	49*
CC(=O)Nc1cccc(NC(=O)CSc2ccc(-c3ccc4c(c3)OCO4)nn2)c1	30	3	33*	33*
COc1cc(C(=O)Nc2ccc(-c3csc(C)n3)cc2)cc(OC)c1OC	-9	78*	9	-32
Cc1c(N2CCN(S(=O)(=O)c3ccc(F)c(F)c3)CC2)c(=O)n(C)c(=O)n1C	44*	22	7	37*
O=C(Nc1ccccc1CN1CCCC1)c1n[nH]c2ccccc2c1=O	4	-1	5	1
COc1cc(NC(=O)Cn2c(=O)n(-c3ccc(CC(=O)NC4CCCC4)cc3)c(=O)c3ccccc32)cc(OC)c1	41*	44*	63*	21
Cc1ccc(C2CC(c3ccccc3)N(C(=O)C3CC3)c3ncnn32)cc1 (stereo not given)	-7	-5	0	8
Cc1ccc(Cn2ncc3c2NC(=O)CC32C(=O)Nc3ccc(F)cc32)cc1 (stereo not given)	11	.	1	.
COc1ccc(/C=C/c2nc(-c3ccc4oc(C)nc4c3)no2)cc1	.	13	31*	6
O=C(NCc1noc(C2CCCCC2)n1)C1CCCC1	-13	-21	-1	-8
CCCCN1Cc2sc(NC(=O)Nc3ccccc3F)nc2C1=O	33*	0	2	1
Cc1ccc(CN2CC[C@@H]3[C@H]2C(=O)NC[C@H](CCC(=O)N2CCOCC2)N3C)cc1	-37	9	12	-13
Cc1cc2ncc3c(n2n1)CCN(c1ccc([N+](=O)[O-])cc1)C3	33*	-3	-6	-237
Cc1ccc(NC(=O)c2c(O)c3cnn(C)c3[nH]c2=O)cc1C	6	-2	85*	-13
COCCn1ccc2nc(C)c(C(=O)NCc3ccccc3)cc2c1=O	17	7	-2	16
COc1ccc(C)cc1NC(=O)C1CC(=O)Nc2nc3ccccc3n21 (stereo not given)	70*	8	29	12
CCOc1ccc(C(=O)OCC(=O)Nc2ccc3c(c2)OCCO3)cc1OC	17	-10	-17	-8
Cc1cccc(OCCCSc2nc3ccccc3[nH]2)c1	19	45*	-11	27
Cc1ccc(C2=Nc3ccccc3N(CC(=O)Nc3cccc(C)c3C)C(=O)C2)cc1C	36*	32*	43*	34*
O=C(CN1CCC2(CC1)N=C(c1ccc(F)cc1)C(=O)N2)Nc1ccc2c(c1)OCO2	-1	10	1	19
SMILES	USP17 inh	USP28 block	USP8 inh	USP30 block
O=c1c2cnc(N3CCN(c4ccccc4)CC3)nc2ccn1Cc1cccnc1	14	10	10	17
O=C1CC(c2ccccc2)N(c2ncnc3cc(Cl)ccc23)CCN1 (stereo not given)	13	6	13	14
CCN(CCCNC(=O)CCc1nnc2n(Cc3ccc(C)cc3)c(=O)c3ccccc3n12)c1cccc(C)c1	6	14	6	24
Cc1nc2cc(NC(=O)C3CN(C(=O)c4cnccn4)C3)ccc2s1	-16	54*	-25	4
Cc1cccc(NC(=O)Cc2n[nH]c(Cc3ccc(F)cc3)n2)c1	.	6	-8	-10
Cc1cccc(C)c1NC(=O)CCc1nc(CSc2nc3ccccc3o2)no1	10	27	-76	31*

Screening data as filed in PubChem.
